Assay outcomes: PubChem BioAssay, National Center for Advancing Translational Sciences (NCATS)
TRPML1 inh = human mucolipin-1 channel inhibition | activity change, negative = inhibition, % (test concentration not listed) | TRPML1-inducible cells, Ca2+ dye fluorescence, FDSS; hits give low values; inhibition of EC80 agonist-evoked calcium signal | 0.02% of 390,000 active; in the data active means activity change below about -50%; inconclusive means between about -30% and that limit;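 further: stimulus is agonist 54-4 at its EC80 concentration; on the % scale 0 is the no-effect control and ±100 the full control effect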
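Calcium fluorescence in TRPML1-DL cells induced overnight with Tet: a 110 s read after compound pin addition, then a 110 s antagonist read after challenge with 54-4 at 4 uM final (EC80).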
TRHR ag = activates the human TRH receptor; P34981; TRHR cells, calcium flux fluo-8, FDSS agonist mode; activation, % at 2 µM; 0.18% of 360,000 active; AID 493084; in the data active means activation above about 30%; further: 0% is about no effect
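Read-out: compound-evoked intracellular calcium rise in TRHR cells, fluo-8 dye, kinetic FDSS fluorescence at 1 s/cycle following a 10-cycle baseline. Cells cultured overnight before dye loading (30 min–1.5 h, RT).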
TRHR PAM = allosterically enhances the human TRH receptor; P34981; TRHR cells, fluo-8 calcium fluorescence, EC20 TRH enhancement; enhancement, % at 2 µM; 0.66% of 360,000 active; in the data active means enhancement above about 30%; further: 0% is about no effect
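Enhancer read-out: after compound pinning and an initial kinetic agonist-mode read, an EC20 of TRH (10 nM final) was injected and fluo-8 calcium signal (Ex 480/Em 530) followed at 1 s/cycle for 100 cycles in TRHR-expressing cells.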
TRPML1 agonist = agonists of human TRPML1 channel. Q9GZU1. TRPML1-expressing cells, Ca2+ dye fluorescence, FDSS. activation, % (test concentration not listed). 0.12% of 410,000 active. AID 624414; in the data active means activation above about 50%; inconclusive means mostly about 30% to 49%; further: 0% is about no effect
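TRPML1-DL cells, Tet-induced overnight (~16 h, 37 degrees C), loaded 45-90 min at room temperature with Ca8 no-wash calcium dye plus quencher. FDSS fluorescence: 10 s baseline, compound pin-transfer, 110 s agonist read, then EC80 54-4 (4uM final) and 110 s antagonist read.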
TRPV1 potentiator = enhances activation of the human vanilloid receptor TRPV1. Q8NER1. TRPV1-expressing cells, Fluo-8 calcium influx, capsaicin EC20 potentiation. potentiation, % at 8.33 µM. 0.02% of 320,000 active. AID 540277; in the data active means potentiation above about 80%; inconclusive means between about 30% and that limit; further: 0% is about no effect
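TRPV1-expressing cells were cultured overnight at 35.5C and loaded with Fluo-8 calcium dye for 40 to 90 min at room temperature. After a 10 s baseline, compound was added and calcium influx was read kinetically for 3 min (ex 480/em 520 nm).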
TRPV1 agonist = agonists of human vanilloid receptor 1 (TRPV1) | Q8NER1 | TRPV1-expressing cells, Fluo-8 calcium influx, agonist mode | activation, % at 8.33 µM | 0.19% of 320,000 active; in the data active means activation above about 80%; inconclusive means between about 30% and that limit; further: 0% is about no effect
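Fluo-8 calcium influx in TRPV1-expressing cells, kinetic read (ex 480/em 520 nm). Compound added and read 3 min for agonist activity, followed by capsaicin at EC20 final and 2 min further read for enhancement.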
* hit, by the source's call; ? = inconclusive; · = not tested or not shown. Sampled rows, rich in hits. Any-hit rate of the full collection: about 0.99%.

SMILES	TRPML1 inh	TRHR ag	TRHR PAM	TRPML1 agonist	TRPV1 potentiator	TRPV1 agonist
O=C(O[C@H]1[C@H](Cc2ccccc2)NS(=O)(=O)[C@H]2C[C@@H]3C=C[C@]12O3)c1ccccc1Br	·	·	·	0	·	·
O=C(/C=C/c1ccccc1Cl)N1CCOCC1	1	0	4	0	-4	?
N#Cc1ccccc1S(=O)(=O)N1CCN(S(=O)(=O)c2ccc3c(c2)OCCO3)CC1	·	1	-1	·	·	·
CC1SC(C)C(=O)N(CC(=O)NCc2ccc(F)cc2)C1=O (configuration not stated)	-2	0	39*	0	4	-1
Cc1cccc(C)c1NC(=O)N1CCCCCCC1	2	0	39*	0	-1	-3
CSc1cc2c(s1)c1cnn(Cc3ccccc3F)c(=O)c1n2C	·	-1	-8	·	·	·
CCCCOc1ccc(C(=O)NCC(=O)NCCOc2ccc(C)cc2)cc1	-2	-1	32*	-2	26	1
CN(C)c1ccc(/C=C/c2ccnc3cc(Cl)cc(Cl)c23)cc1	·	·	·	10	·	·
COC(=O)N1CCN(c2ccc(C)cc2)C(C)C1 (configuration not stated)	-2	0	-1	0	-20	?
COc1ccc(CCn2c(=S)[nH]c(=O)c3[nH]cnc32)cc1OC	·	·	·	0	·	·
COc1cccc(CNC(=O)c2nn(-c3ccc(C)cc3)c(=O)c3c2c2ccccc2n3C)c1	69	-1	11	1	·	·
COc1cc(C)c(Cl)c(C)c1S(=O)(=O)NC1CC(C)(C)NC(C)(C)C1	-16	1	39*	0	-6	10
O=c1cc(O)c(-c2ccc(Cl)c(Cl)c2)c(Cl)[nH]1	-10	1	35*	1	0	3
O=C(C1CCN(S(=O)(=O)c2ccccc2F)CC1)N1CCc2ccccc21	6	-1	-10	1	-6	19
CCOC(=O)c1ccc(Nc2nnc(C)c3ccccc23)cc1	6	0	-7	2	-10	86*
CCN1c2ccccc2-c2nc(SCC(=O)NCc3ccc(Cl)cc3)ncc2S1(=O)=O	29	0	-4	1	·	·
CCC(C)[C@@H](C(=O)N1CCNCC1)n1cc(CCCN=C(N)N)nn1 (some centres not stated)	-2	0	-7	0	10	4
O=c1cc(-c2ccccc2)oc2cc(O)ccc12	5	·	·	2	·	·
CC(C)Cn1c(=O)c2ccccc2n2c(CCC(=O)Nc3cccc(Cl)c3)nnc12	21	0	-2	0	·	·
CCn1nc(C)c(Br)c1-c1nc(CS(=O)(=O)c2ccsc2)no1	8	0	37*	0	·	·
Cc1ccccc1C(=O)NCC(=O)OC(C(=O)Nc1cc(C(F)(F)F)ccc1Cl)c1ccccc1 (configuration not stated)	·	2	-8	·	·	·
O=S(=O)(NCCc1csc2nc(-c3ccc(Cl)cc3)nn12)c1cccs1	-6	0	-4	1	·	·
OCCCc1nc2n(n1)C(c1cccs1)C=C(c1ccc(Br)cc1)N2 (configuration not stated)	·	45*	-3	·	17	19
Cc1ccccc1OCC(O)CN1CCN(CC(O)COc2ccccc2C)CC1 (configuration not stated)	7	0	-2	0	3	4
COc1ccc(NS(=O)(=O)c2cc(NC(=O)c3cnc(C)cn3)ccc2N2CCCC2)cc1	-12	1	2	0	-26	?
SMILES	TRPML1 inh	TRHR ag	TRHR PAM	TRPML1 agonist	TRPV1 potentiator	TRPV1 agonist
CCN(CC)c1ccc(/C=C(/C#N)C(=O)NCc2ccccc2)o1	-17	59*	8	?	-15	?
Cc1nn(C)c(C(=O)NNC(=S)NCc2ccccc2)c1Cl	0	0	39*	0	16	-2
CNC(=O)c1c(NC(=O)c2ccc(S(=O)(=O)N3CCCC3)cc2)sc2c1CCN(C(C)C)C2	·	47*	3	·	2	22
O=C1NNC(c2ccccc2)=N/C1=C\c1ccccc1Cl	-6	1	-1	1	-14	94*
COc1ccc(CCNC(=O)C2=C(C)C(=O)OC23CCCCC3)c(OC)c1OC	-2	0	31*	-1	·	·
O=C(Nc1ccc(Cl)cc1)c1ccc2ncsc2c1	-2	0	1	0	-7	?
